From PubChem BioAssay
Shown are actives, neighbours in structure and some others; about 4.5% of the full set was active somewhere.
CSC inhib: cancer stem cell viability inhibitors, primary screen, luminescence; cancer stem cell-like cells viability; 300,000 tested, 1.1% active; inhibition, % at 7.5 µM; AID 2717, 2010; in the data active = inhibition above about 75%; tested in HMLE shEcad cells
Jurkat NFkB inh: inhibitors of induced NF-kB luciferase reporter, primary screen, TCR NF-kB activation inhibitor project, cell-based, luminescence, uHTS. inhibition, % at 4 µM. Jurkat, PMA/ionomycin-induced NF-kB luciferase reporter. 330,000 tested, 0.53% active; in the data active = inhibition above about 50%
Mdm2 MdmX PPI: inhibitors of human Mdm2-MdmX association, primary screen, cell-based, luminescence, split luciferase, SaOS-2, uHTS; Protein Mdm4 (Homo sapiens) + E3 ubiquitin-protein ligase Mdm2 (Homo sapiens), …; SaOS-2 split-luciferase Mdm2/MdmX complementation; inhibition, % at 8 µM; 330,000 tested, 3% active;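 active = inhibition of at least 50% at 8 µM in the primary screen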
Target sequence (O15151 whole entry, looked up): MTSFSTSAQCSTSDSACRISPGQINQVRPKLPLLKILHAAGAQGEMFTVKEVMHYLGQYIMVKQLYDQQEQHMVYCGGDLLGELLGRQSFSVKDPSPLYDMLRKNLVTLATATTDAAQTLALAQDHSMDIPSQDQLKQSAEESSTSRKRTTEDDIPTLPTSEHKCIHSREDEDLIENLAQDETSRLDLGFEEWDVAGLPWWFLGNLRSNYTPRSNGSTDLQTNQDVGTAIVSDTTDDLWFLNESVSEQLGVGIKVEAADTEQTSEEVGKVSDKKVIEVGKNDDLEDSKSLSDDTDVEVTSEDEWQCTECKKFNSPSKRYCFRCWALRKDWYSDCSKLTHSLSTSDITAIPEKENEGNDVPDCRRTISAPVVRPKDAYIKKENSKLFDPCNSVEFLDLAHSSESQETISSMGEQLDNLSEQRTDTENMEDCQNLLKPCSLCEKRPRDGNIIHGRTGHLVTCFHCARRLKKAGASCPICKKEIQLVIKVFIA
Target sequence (Q00987 whole entry, looked up): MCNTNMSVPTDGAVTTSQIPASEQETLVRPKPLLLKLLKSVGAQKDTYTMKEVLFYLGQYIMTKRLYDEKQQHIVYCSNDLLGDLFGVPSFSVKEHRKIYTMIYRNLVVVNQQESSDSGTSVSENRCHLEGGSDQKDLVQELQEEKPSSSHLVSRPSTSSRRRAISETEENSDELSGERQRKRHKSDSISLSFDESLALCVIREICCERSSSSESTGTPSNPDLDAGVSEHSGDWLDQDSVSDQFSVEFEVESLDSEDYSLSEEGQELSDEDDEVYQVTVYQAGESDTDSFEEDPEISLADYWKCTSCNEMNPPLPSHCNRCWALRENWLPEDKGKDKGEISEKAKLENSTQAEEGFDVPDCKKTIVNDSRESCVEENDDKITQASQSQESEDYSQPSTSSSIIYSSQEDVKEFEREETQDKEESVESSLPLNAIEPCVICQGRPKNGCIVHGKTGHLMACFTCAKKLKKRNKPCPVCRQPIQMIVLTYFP
aSyn 5UTR inh: MLPCN primary screen, SNCA 5' untranslated region. alpha-synuclein 5'UTR reporter, inhibitor activity. inhibition, % (tested at 7.5 µM). 300,000 tested, 0.82% active. AID 1813, 2009; in the data active = inhibition above about 60%;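 note: H4 neuroglioblastoma cells stably carrying SNCA 5'UTR luciferase fusion; 0% = DMSO wells and 100% = positive control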
697 NFkB inh: inhibitors of PMA/ionomycin-induced NF-kB reporter, 697 cells, primary screen, B-cell NF-kB inhibitor project, cell-based, luminescence, uHTS. 697 B-cell NF-kB luciferase reporter, 16 h. inhibition, % at 4 µM. 330,000 tested, 0.33% active; in the data active = inhibition above about 35%
Gli-Sufu block: Gli-Sufu pathway antagonists, primary screen, luciferase luminescence, Sufu-KO-LIGHT cells, uHTS; inhibition, % at 5 µM; 340,000 tested, 0.74% active; Sufu-KO-LIGHT fibroblasts, Gli luciferase reporter luminescence;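 active = inhibition above about 55%, limit read from the data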;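 note: 0% = DMSO-treated cells and 100% = wells with medium but no cells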
An asterisk follows results filed as active.

How did O=C(c1ccccc1)c1ccc2nc(-c3ccc(NC(=O)c4ccccc4Br)cc3)[nH]c2c1 do in these assays?
Jurkat NFkB inh: -6; Mdm2 MdmX PPI: 29; aSyn 5UTR inh: 75*; 697 NFkB inh: 0; Gli-Sufu block: 5

Results for FC(F)(F)c1cc(Oc2ccccc2Cl)nc(-c2ccccn2)n1 ?
CSC inhib: 30; Jurkat NFkB inh: 3; Mdm2 MdmX PPI: 30; aSyn 5UTR inh: 64*; 697 NFkB inh: -12; Gli-Sufu block: 1

What do the screens show for `CCOCCCNC(=O)/C(C#N)=C/c1ccccc1F`?
CSC inhib: -3; Jurkat NFkB inh: 6; Mdm2 MdmX PPI: 16; aSyn 5UTR inh: -4; 697 NFkB inh: 6; Gli-Sufu block: 1

Results for O=C(N/N=C/c1ccc(O)cc1O)/C(=C/c1ccccc1)CCO ?
CSC inhib: 97*; Jurkat NFkB inh: 14; Mdm2 MdmX PPI: 48; aSyn 5UTR inh: -1; 697 NFkB inh: -23; Gli-Sufu block: 7

What do the screens show for `O=C1NC(=O)/C(=C\c2ccc(OCc3cccc(C(=O)O)c3)c(Cl)c2)N1`?
CSC inhib: -10; Jurkat NFkB inh: 38; Mdm2 MdmX PPI: 13; aSyn 5UTR inh: 70*; 697 NFkB inh: -55; Gli-Sufu block: -121

Results for CCCCNC(=O)c1cc2c(-c3ccc(Cl)cc3)nn(C)c2s1 ?
CSC inhib: 4; Jurkat NFkB inh: 3; Mdm2 MdmX PPI: 1; aSyn 5UTR inh: -5; 697 NFkB inh: 3; Gli-Sufu block: -2

How did CCC(c1nnc(SCC(=O)Nc2ccc(Cl)cc2C(F)(F)F)n1C1CCCCC1)N(C)C (stereo not drawn) do in these assays?
CSC inhib: 11; Jurkat NFkB inh: 11; Mdm2 MdmX PPI: 15; aSyn 5UTR inh: 13; 697 NFkB inh: -2; Gli-Sufu block: -2

Results for COc1ccc(-n2sc3c(c2=S)-c2cc(OC)ccc2NC3(C)C)cc1 ?
CSC inhib: 129*; Jurkat NFkB inh: -15; Mdm2 MdmX PPI: 28; aSyn 5UTR inh: -1; 697 NFkB inh: -35; Gli-Sufu block: 6

What do the screens show for `Cc1cc(NC(=O)CSc2nc3cc(C)c(C)cc3cc2C)no1`?
CSC inhib: -9; Jurkat NFkB inh: 13; Mdm2 MdmX PPI: 41; aSyn 5UTR inh: -13; 697 NFkB inh: 2; Gli-Sufu block: 5

What do the screens show for `Cc1ccc(Nc2cc(C)c3c(O)cccc3n2)cc1C`?
CSC inhib: 40; Jurkat NFkB inh: -99; Mdm2 MdmX PPI: -44; aSyn 5UTR inh: -118; 697 NFkB inh: -136; Gli-Sufu block: -48

Results for COc1ccc(OC)c(Nc2cc(C)c3ccccc3n2)c1 ?
CSC inhib: 18; Jurkat NFkB inh: 31; Mdm2 MdmX PPI: -13; aSyn 5UTR inh: 23; 697 NFkB inh: -11

What do the screens show for `Cc1ccc(NC(=O)NC2CCCc3ccccc32)cc1` (stereo not drawn)?
CSC inhib: 3; Jurkat NFkB inh: 9; Mdm2 MdmX PPI: 6; aSyn 5UTR inh: -6; 697 NFkB inh: -19; Gli-Sufu block: -16

How did COc1ccc(OC)c(C(=O)NC2CC(C)(C)Cc3c2cnn3-c2ccccc2)c1 (stereo not drawn) do in these assays?
Jurkat NFkB inh: -7; Mdm2 MdmX PPI: 50; aSyn 5UTR inh: 67*; 697 NFkB inh: -162; Gli-Sufu block: 28

How did CC(=C\c1ccccc1)/C=C1/SC(=S)N(CCCC(=O)O)C1=O do in these assays?
CSC inhib: 11; Jurkat NFkB inh: 10; Mdm2 MdmX PPI: -5; aSyn 5UTR inh: 67*; 697 NFkB inh: -12; Gli-Sufu block: 5

What do the screens show for `COc1ccc(Cn2nnnc2C(C(C)C)N(Cc2ccco2)Cc2cccs2)cc1` (stereo not drawn)?
CSC inhib: 77*; Jurkat NFkB inh: -6; Mdm2 MdmX PPI: -36; aSyn 5UTR inh: 12; 697 NFkB inh: 28; Gli-Sufu block: 19

Results for CCOC(=O)CSc1nnc(SCCN2C(=O)c3ccccc3C2=O)s1 ?
CSC inhib: -9; Jurkat NFkB inh: -4; Mdm2 MdmX PPI: -1; aSyn 5UTR inh: -7; 697 NFkB inh: 0; Gli-Sufu block: 18

Results for COc1ccc(/C=C2\C(=O)c3ccccc3OC2c2ccccc2)cc1 (stereo not drawn) ?
CSC inhib: 82*; Jurkat NFkB inh: 38; Mdm2 MdmX PPI: 37; aSyn 5UTR inh: 3; 697 NFkB inh: -65; Gli-Sufu block: 0
